Only some compounds are listed: those with a hit (about 3% of all), similar ones and a draw of the others.
GDH-TPI counter = inhibits GDH-TPI coupling enzymes, artifact for Mtb FBA screen; GDH-TPI coupled enzyme counterscreen, NADH absorbance; inhibition, % at 4.8 µM; actives 1.2% (n = 360,000); AID 588335; in the data active = inhibition above about 30%;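 note: 0% = DMSO wells and 100% = wells lacking the enzyme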
Mtb BioA inh = blocks M. tuberculosis BioA enzyme activity. purified M. tuberculosis BioA enzyme, plate reader. inhibition, % at 9.99 µM. actives 0.096% (n = 360,000); in the data active = inhibition above about 40%
Rv3671c inh = inhibits the M. tuberculosis serine protease Rv3671c. P9WHR9. inhibition, % at 5.96 µM. actives 0.048% (n = 320,000); in the data active = inhibition above about 38%;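 note: extracellular domain of Rv3671c used as enzyme; 0% = enzyme with DMSO and 100% = no enzyme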
Target sequence (P9WHR9 whole entry, looked up, the tested form may be a part): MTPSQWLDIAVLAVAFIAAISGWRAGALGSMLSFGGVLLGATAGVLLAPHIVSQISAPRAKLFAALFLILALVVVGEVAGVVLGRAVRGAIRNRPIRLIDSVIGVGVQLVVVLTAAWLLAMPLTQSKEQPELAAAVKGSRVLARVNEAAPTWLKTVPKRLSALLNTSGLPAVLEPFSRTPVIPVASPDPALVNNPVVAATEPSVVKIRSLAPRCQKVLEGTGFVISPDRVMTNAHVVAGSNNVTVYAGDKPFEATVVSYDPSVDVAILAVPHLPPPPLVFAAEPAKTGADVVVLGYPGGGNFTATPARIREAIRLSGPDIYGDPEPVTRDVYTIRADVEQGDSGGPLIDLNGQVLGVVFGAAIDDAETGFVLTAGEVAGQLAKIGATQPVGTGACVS
Mtb FBA inh = inhibits M. tuberculosis FBA enzyme; P9WQA3; purified M. tuberculosis FBA, fluorescence read-out; inhibition, % at 1 µM; actives 2.3% (n = 360,000); in the data active = inhibition above about 27%;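 note: 0% = vehicle and 100% = reference inhibitor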
FadD28 FP inh = M. tuberculosis FadD28 bisubstrate binding inhibition. FadD28 bisubstrate probe binding, fluorescence polarization. inhibition, % at 12.5 µM. actives 0.22% (n = 360,000); in the data active = inhibition above about 8.5%, passing the limit was not always enough
An asterisk follows results filed as active.

How did CCOC(=O)c1ccc(NC(=O)/C=C/c2cccs2)cc1 do in these assays?
GDH-TPI counter: 31.6*; Rv3671c inh: -13.7; Mtb FBA inh: -1.4; FadD28 FP inh: -6.2

What do the screens show for `O=C(C[C@@H]1C[C@@H]2c3cc(NC(=O)NC4CCCC4)ccc3O[C@@H]2[C@H](CO)O1)NCCN1CCCCC1`?
Mtb BioA inh: -1.0

What do the screens show for `O=C(C[C@@H]1CC[C@@H](NC(=O)Cc2cccnc2)[C@H](CO)O1)Nc1ccc(-c2ccccc2)cc1`?
Mtb BioA inh: -1.7

What do the screens show for `COc1ccc(-c2ccc3c(c2)[C@H]2[C@H](CCN2C(=O)CN2CCOCC2)[C@@H](CO)N3)cc1`?
Mtb BioA inh: -1.4

Results for CN(C)c1ccc(/C=N/NC(=O)c2ccc3c(c2)OCO3)cc1 ?
GDH-TPI counter: 42.2*; Mtb BioA inh: -1.2; Mtb FBA inh: 4.9; FadD28 FP inh: -0.3

How did Cc1cc2c(C)c(C)c(=O)[nH]c2cc1N do in these assays?
GDH-TPI counter: 35.5*; Mtb BioA inh: -2.3; Rv3671c inh: -6.5; Mtb FBA inh: active; FadD28 FP inh: -0.2

How did C[C@H]1CN([C@@H](C)CO)C(=O)c2cc(NC(=O)c3ccncc3)ccc2O[C@@H]1CN(C)S(C)(=O)=O do in these assays?
Mtb BioA inh: 1.0

What do the screens show for `CC(=O)c1sc(=S)n(Cc2ccccc2)c1C`?
GDH-TPI counter: 24.8; Mtb BioA inh: 2.4; Mtb FBA inh: -0.6; FadD28 FP inh: -6.4

How did CC(=O)Nc1ccc(/C=N\NC(=O)CNS(=O)(=O)c2ccc([N+](=O)[O-])cc2)cc1 do in these assays?
GDH-TPI counter: 4.7; Mtb BioA inh: 0.4; Rv3671c inh: -1.7; Mtb FBA inh: -0.7; FadD28 FP inh: 9.3*

Results for O=C(N/N=C/c1cccc2ccccc12)c1cccnc1 ?
GDH-TPI counter: 24.3; Mtb BioA inh: 21.8; Rv3671c inh: -9.4; Mtb FBA inh: -4.1; FadD28 FP inh: -3.7

Results for CS(=O)(=O)c1nc(-c2ccccc2)c(-c2ccccc2)[nH]1 ?
GDH-TPI counter: -6.6; Rv3671c inh: 10.1; Mtb FBA inh: 17.9; FadD28 FP inh: -2.7

How did Cc1nn(-c2ccccc2Cl)c(Cl)c1/C=N/Nc1cccc(C(=O)O)c1 do in these assays?
GDH-TPI counter: 14.0; Rv3671c inh: 7.1; Mtb FBA inh: 1.6; FadD28 FP inh: 15.9*

What do the screens show for `CC(C)CC#Cc1cnc2c(c1)C(=O)N([C@@H](C)CO)C[C@@H](C)[C@H](CN(C)C(=O)c1cnccn1)O2`?
Mtb BioA inh: 1.3

What do the screens show for `Cc1nc(-c2ccccc2)sc1-c1ccnn1C`?
GDH-TPI counter: 2.2; Rv3671c inh: -2.4; Mtb FBA inh: 123.6*; FadD28 FP inh: -5.2

What do the screens show for `C/C(=N\Nc1ccccn1)c1ccc(Br)s1`?
GDH-TPI counter: 37.9*; Mtb BioA inh: 0.1; Rv3671c inh: -5.8; Mtb FBA inh: -0.2; FadD28 FP inh: -1.1

How did Cc1[nH]c2ccccc2c1/C=N/NC(=S)NC(C)C do in these assays?
GDH-TPI counter: 37.6*; Rv3671c inh: 18.4; Mtb FBA inh: -4.2; FadD28 FP inh: -1.0

What do the screens show for `C[C@H]1CCCCO[C@@H](CN(C)C(=O)c2ccccc2)[C@@H](C)CN([C@@H](C)CO)C(=O)c2cc(NS(=O)(=O)c3cn(C)cn3)ccc2O1`?
Mtb BioA inh: 0.2

What do the screens show for `CC(C)C#Cc1ccc2c(c1)O[C@@H](CN(C)Cc1cccnc1)[C@@H](C)CN([C@H](C)CO)S2(=O)=O`?
Mtb BioA inh: 9.0

How did Cc1cc(OCc2ccccc2)ccc1/C(O)=C1/C(=O)C(=O)N(Cc2cccnc2)C1c1ccncc1 (stereo unspecified) do in these assays?
GDH-TPI counter: 37.6*; Rv3671c inh: -2.0; Mtb FBA inh: 1.7; FadD28 FP inh: -1.2

What do the screens show for `CCN1C(=O)/C(=C\N(C(C)=O)c2ccccc2)OC1=S`?
GDH-TPI counter: 63.3*; Mtb BioA inh: -0.6; Rv3671c inh: 3.2; Mtb FBA inh: -1.8; FadD28 FP inh: -2.0

What do the screens show for `C=CCn1c(=N)c(C(=O)NCCCOC)cc2c(=O)n3cccc(C)c3nc21`?
GDH-TPI counter: 15.4; Mtb BioA inh: 0.1; Rv3671c inh: -2.9; Mtb FBA inh: active; FadD28 FP inh: -1.6

How did CCOC(=O)c1c(-c2ccccc2)oc2ccc(OCC(=O)NNC(=O)CCCC(=O)O)cc12 do in these assays?
GDH-TPI counter: 5.0; Mtb BioA inh: 0.1; Mtb FBA inh: 157.2*; FadD28 FP inh: -2.1

What do the screens show for `CN1[C@@H]2c3ccc(C4=CCCCC4)c(=O)n3C[C@H]1[C@H](CO)[C@H]2C(=O)NCc1cc(F)cc(F)c1`?
Mtb BioA inh: 2.4

How did Cc1ccc(C(=O)O)cc1-c1ccc(/C=C2\SC(=O)N(CC(=O)Nc3ccccc3)C2=O)o1 do in these assays?
GDH-TPI counter: 13.4; Mtb BioA inh: -3.8; Rv3671c inh: -17.9; Mtb FBA inh: -2.5; FadD28 FP inh: 17.5*

How did CCN1C(=O)N/C(=C/c2cc(C)n(Cc3ccccc3)c2C)C1=O do in these assays?
GDH-TPI counter: 31.9*; Rv3671c inh: -3.8; Mtb FBA inh: 2.0; FadD28 FP inh: -0.8

Results for C[C@H](CO)N1C[C@H](C)[C@@H](CN(C)C(=O)Nc2ccc3c(c2)OCO3)Oc2ccc(N(C)C)cc2C1=O ?
Mtb BioA inh: -1.6

Results for COCCOC(=O)C1=C(C)NC(=O)NC1c1c(Cl)nc2ccccn2c1=O (stereo unspecified) ?
GDH-TPI counter: 31.1*; Mtb BioA inh: -1.8; Rv3671c inh: 10.2; Mtb FBA inh: 2.9; FadD28 FP inh: -1.3

What do the screens show for `Cn1c(O)c(/C=N/c2ccccn2)c(=O)n(C)c1=O`?
GDH-TPI counter: 33.5*; Mtb BioA inh: -0.9; Rv3671c inh: 3.1; Mtb FBA inh: 0.9; FadD28 FP inh: -4.8

Results for CN(C)C(=O)C[C@@H]1CC[C@H]2[C@@H](COc3ccc(NS(=O)(=O)c4cccc(F)c4)cc3C(=O)N2C)O1 ?
Mtb BioA inh: 1.7

Results for Cc1csc(CNc2ncnc3ccc(-c4cccc(Cl)c4)cc23)c1 ?
GDH-TPI counter: 10.9; Mtb BioA inh: 1.0; Rv3671c inh: -87.2; Mtb FBA inh: 7.3; FadD28 FP inh: -6.6

What do the screens show for `CN1C(=O)c2cc(NC(=O)Nc3cccc(Cl)c3)ccc2OC[C@H]2O[C@H](CC(=O)NCCc3ccncc3)CC[C@@H]21`?
Mtb BioA inh: 9.4

How did O=C(Cc1ccncc1)NCC[C@H]1CC[C@@H](NC(=O)C2CCCC2)[C@H](CO)O1 do in these assays?
Mtb BioA inh: -3.0

What do the screens show for `C[C@H]1CN([C@@H](C)CO)C(=O)CCCn2nncc2CO[C@H]1CN(C)S(=O)(=O)c1cn(C)cn1`?
Mtb BioA inh: -1.6
